Results from PubChem BioAssay AID1159580 (chemical genetic matrix, 2015).
“And” between values parts separate entries of the source, which are not always exact repeats. Equal values may be shown once. The whole screen tested about 5,500 compounds, of which about 2,000 (36%) were called active. Roughly 18% stayed inconclusive and do not appear here. Cut-off read from the data, not from the text of the source: active = normalized growth mostly below about 0.91 (no sharp cut-off); inconclusive = no clear call, values can overlap the other calls; inactive = mostly above about 0.92. This is one part of the list.

Test: chemical genetic growth profiling, strain panel (AID 1159580);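 note: tested at 20 µM; growth read once vehicle control cultures reached saturation at 30 °C; 1 = growth at the plate median or of vehicle wells; lower values mean less growth of the strain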
Details: growth OD

Measured: normalized growth

O=C1CCCN1CC#CCN1CCCC1
inactive: S. cerevisiae deletion strains, locus YJR075W, strain HOC1, active compounds read low 0.988 and 1 | S. cerevisiae deletion strains, locus YKL009W, strain mrt4, active compounds read low 1.02 and 1.05 | S. cerevisiae deletion strains, locus YKL068W, active compounds read low 1 | S. cerevisiae deletion strains, locus YKL085W, strain MDH1 (second series), active compounds read low 1.02 | S. cerevisiae deletion strains, locus YKL085W, strain MDH1, active compounds read low 1.02 | S. cerevisiae deletion strains, locus YKL160W, strain elf1, active compounds read low 1.02 | S. cerevisiae deletion strains, locus YKL190W, strain CNB1, active compounds read low 0.989 and 1.02 | S. cerevisiae deletion strains, locus YKR001C, strain vps1, active compounds read low 1.01 and 1.02 | S. cerevisiae deletion strains, locus YKR026C, strain gcn3, active compounds read low 1.02 | S. cerevisiae deletion strains, locus YKR091W, strain srl3, active compounds read low 1.02 | S. cerevisiae deletion strains, locus YLL001W, strain dnm1, active compounds read low 1.02 | S. cerevisiae deletion strains, locus YLL026W, active compounds read low 1.01 | S. cerevisiae deletion strains, locus YLL041C, strain sdh2, active compounds read low 1.02 | S. cerevisiae deletion strains, locus YLR027C, strain aat2, active compounds read low 1.02 | S. cerevisiae deletion strains, locus YLR039C, strain RIC1, active compounds read low 1.03 and 1.01 | S. cerevisiae deletion strains, locus YLR058C, strain SHM2, active compounds read low 1.01 | S. cerevisiae deletion strains, locus YLR102C, strain apc9, active compounds read low 1.01 and 1.02 | S. cerevisiae deletion strains, locus YLR113W, strain HOG1, active compounds read low 1.04 | S. cerevisiae deletion strains, locus YLR221C, strain rsa3, active compounds read low 1 | S. cerevisiae deletion strains, locus YLR258W, strain gsy2, active compounds read low 1.02 | S. cerevisiae deletion strains, locus YLR262C, strain YPT6 (second series), active compounds read low 1.03 | S. cerevisiae deletion strains, locus YLR262C, strain YPT6, active compounds read low 1.05 and 1.02 | S. cerevisiae deletion strains, locus YLR268W, strain sec22, active compounds read low 1.02 and 0.991 | S. cerevisiae deletion strains, locus YLR320W, strain mms22, active compounds read low 1.02 | S. cerevisiae deletion strains, locus YLR330W, strain CHS5, active compounds read low 1 and 1.01 | S. cerevisiae deletion strains, locus YLR342W, strain FKS1 (second series), active compounds read low 1.02 and 1.06 | S. cerevisiae deletion strains, locus YLR342W, strain FKS1, active compounds read low 1.02 | S. cerevisiae deletion strains, locus YLR357W, strain rsc2, active compounds read low 1.05 | S. cerevisiae deletion strains, locus YLR370C, strain arc18, active compounds read low 1.02 | S. cerevisiae deletion strains, locus YLR371W, strain rom2, active compounds read low 0.994 and 1.03 | S. cerevisiae deletion strains, locus YLR384C, strain iki3, active compounds read low 1.03 | S. cerevisiae deletion strains, locus YLR418C, strain cdc73, active compounds read low 1.05 and 0.979 | S. cerevisiae deletion strains, locus YML016C, strain PPZ1, active compounds read low 1.01 | S. cerevisiae deletion strains, locus YML032C, strain rad52, active compounds read low 1.01 and 1.04 | S. cerevisiae deletion strains, locus YML120C, strain ndi1, active compounds read low 1.03 | S. cerevisiae deletion strains, locus YML124C, strain tub3, active compounds read low 1 | S. cerevisiae deletion strains, locus YMR058W, strain fet3, active compounds read low 1.03 | S. cerevisiae deletion strains, locus YMR078C, strain ctf18, active compounds read low 1.03 and 1.02 | S. cerevisiae deletion strains, locus YMR125W, strain sto1, active compounds read low 1.04 | S. cerevisiae deletion strains, locus YMR129W, active compounds read low 1.03 | S. cerevisiae deletion strains, locus YMR205C, strain PFK2, active compounds read low 1.02 | S. cerevisiae deletion strains, locus YMR223W, strain ubp8, active compounds read low 1.02 and 1.03 | S. cerevisiae deletion strains, locus YMR231W, strain pep5, active compounds read low 1.03 | S. cerevisiae deletion strains, locus YMR263W, strain SAP30, active compounds read low 1.01 | S. cerevisiae deletion strains, locus YMR307W, strain GAS1, active compounds read low 1 and 0.983 | S. cerevisiae deletion strains, locus YNL067W, strain RPL9B, active compounds read low 0.998 and 1.01 | S. cerevisiae deletion strains, locus YNL071W, strain lat1, active compounds read low 1.02 | S. cerevisiae deletion strains, locus YNL128W, strain TEP1, active compounds read low 1.01 | S. cerevisiae deletion strains, locus YNL153C, strain GIM3, active compounds read low 1.03 and 0.992 | S. cerevisiae deletion strains, locus YNL175C, strain NOP13, active compounds read low 0.992 | S. cerevisiae deletion strains, locus YNL183C, strain NPR1, active compounds read low 0.999 | S. cerevisiae deletion strains, locus YNL197C, strain WHI3, active compounds read low 0.986 | S. cerevisiae deletion strains, locus YNL209W, strain ssb2, active compounds read low 1.02 | S. cerevisiae deletion strains, locus YNL224C, strain SQS1, active compounds read low 1.01 | S. cerevisiae deletion strains, locus YNL233W, strain BNI4, active compounds read low 0.993 and 0.996 | S. cerevisiae deletion strains, locus YNL248C, strain rpa49, active compounds read low 1.03 | S. cerevisiae deletion strains, locus YNL250W, strain rad50, active compounds read low 1.02 and 1.01 | S. cerevisiae deletion strains, locus YNL271C, strain bni1, active compounds read low 1.01 and 1.03 | S. cerevisiae deletion strains, locus YNL298W, strain CLA4, active compounds read low 1.03 | S. cerevisiae deletion strains, locus YNL307C, strain MCK1, active compounds read low 1.02 and 1.03 | S. cerevisiae deletion strains, locus YNL322C, strain KRE1 (second series), active compounds read low 1.02 | S. cerevisiae deletion strains, locus YNL322C, strain KRE1, active compounds read low 1 and 1.01 | S. cerevisiae deletion strains, locus YNR049C, strain mso1, active compounds read low 1.02 | S. cerevisiae deletion strains, locus YNR052C, strain pop2, active compounds read low 1.01 and 1.04 | S. cerevisiae deletion strains, locus YOL006C, strain TOP1, active compounds read low 1.03 and 1.04 | S. cerevisiae deletion strains, locus YOL012C, strain htz1 0.71 and 1.25 | S. cerevisiae deletion strains, locus YOL147C, strain pex11, active compounds read low 1.01 | S. cerevisiae deletion strains, locus YOR001W, strain rrp6, active compounds read low 1.04 | S. cerevisiae deletion strains, locus YOR061W, strain CKA2, active compounds read low 1.01 | S. cerevisiae deletion strains, locus YOR069W, strain VPS5, active compounds read low 1 and 1.01 | S. cerevisiae deletion strains, locus YOR070C, strain gyp1, active compounds read low 1.02 | S. cerevisiae deletion strains, locus YOR080W, strain dia2, active compounds read low 1.03 | S. cerevisiae deletion strains, locus YOR083W, strain WHI5 (second series), active compounds read low 1.02 | S. cerevisiae deletion strains, locus YOR083W, strain WHI5, active compounds read low 1.02 | S. cerevisiae deletion strains, locus YOR106W, strain vam3, active compounds read low 1.05 | S. cerevisiae deletion strains, locus YOR136W, strain idh2, active compounds read low 1.01 and 1.02 | S. cerevisiae deletion strains, locus YOR144C, strain elg1, active compounds read low 1 and 1.01 | S. cerevisiae deletion strains, locus YOR184W, strain ser1, active compounds read low 1.04 and 1.05 | S. cerevisiae deletion strains, locus YOR231W, strain MKK1, active compounds read low 1.06 | S. cerevisiae deletion strains, locus YOR265W, strain rbl2, active compounds read low 1.02 | S. cerevisiae deletion strains, locus YOR270C, strain vph1, active compounds read low 1.08 | S. cerevisiae deletion strains, locus YOR290C, strain snf2, active compounds read low 1.02 | S. cerevisiae deletion strains, locus YOR316C, strain cot1, active compounds read low 1.01 | S. cerevisiae deletion strains, locus YPL051W, strain arl3, active compounds read low 1.02 | S. cerevisiae deletion strains, locus YPL055C, strain LGE1, active compounds read low 0.986 and 1.01 | S. cerevisiae deletion strains, locus YPL078C, strain atp4, active compounds read low 1.04 | S. cerevisiae deletion strains, locus YPL106C, strain sse1, active compounds read low 1.02 | S. cerevisiae deletion strains, locus YPL240C, strain hsp82, active compounds read low 1.03 | S. cerevisiae deletion strains, locus YPL241C, strain CIN2, active compounds read low 1 and 1.01 | S. cerevisiae deletion strains, locus YPL256C, strain CLN2, active compounds read low 1.02 | S. cerevisiae deletion strains, locus YPR119W, strain clb2, active compounds read low 1.01 | S. cerevisiae deletion strains, locus YPR141C, strain kar3, active compounds read low 1.01 | S. cerevisiae deletion strains, locus YPR163C, strain tif3, active compounds read low 1.02 and 1 | S. cerevisiae deletion strains, locus YPR167C, strain met16, active compounds read low 1.02 and 1.03 | S. cerevisiae deletion strains, strain wtn01, active compounds read low 1.03 and 1.02 | S. cerevisiae strains, strain wild type, active compounds read low 1 and 1.01
